# Screening results deposited in PubChem by National Center for Advancing Translational Sciences (NCATS).
# Lassa entry inh = qHTS for Inhibitors of binding or entry into cells for Lassa Virus; Lassa virus pseudotype entry inhibition, cell reporter; Potency, µM (series often up to 37.9 µM), for the others: at the highest dose activity change, negative = inhibition, hits mostly inhibitors; 1.2% of 300,000 active; calls by dose curve; tested in HEK293 cells; also: potency is read from the fitted curve at half-maximal effect; nearly all actives have a fitted effect of over 50% in size
# VACV Venus inh = qHTS for Stage-Specific Inhibitors of Vaccinia Orthopoxvirus: Venus Reporter Primary qHTS; Potency, µM (highest dose often 36.5 µM), for the others: top-dose activity change, negative = inhibition, most hits filed as inhibitors; 0.46% of 330,000 active; Vaccinia virus Venus reporter expression, fluorescence; calls by dose curve; tested in A549 cells; also: potency is read from the fitted curve at half-maximal effect; nearly all actives have a fitted effect of over 30% in size
# HCMV antiviral = qHTS Assay for inhibitors of the human cytomegalovirus (HCMV). activity change, negative = inhibition, % at 57.5 µM. 4.5% of 410,000 active. HFF cells, HCMV-luciferase reporter, 72 h; hits give low values; in the data active = activity change below about -60%; inconclusive = no clear call, values can overlap the other calls; inactive = above about -39%
#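 Inhibition of viral replication was scored as loss of reporter luminescence in HFFs infected with HCMV-luciferase (MOI 1 PFU/cell) for 72 h; compounds tested at 2 doses, normalized to buffer and Salinomycin controls.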
# Vaccinia mCherry = qHTS for Stage-Specific Inhibitors of Vaccinia Orthopoxvirus: mCherry Reporter Primary qHTS | Vaccinia virus mCherry reporter infection, fluorescence | 0.63% of 310,000 active | Potency, µM (titrated, usually from 36.5 µM), without a hit: at the top dose activity change, negative = inhibition, usual class: inhibitors | AID 720579, 2013; calls by dose curve; tested in A549 cells; also: potency is read from the fitted curve at half-maximal effect; nearly all actives have a fitted effect of over 35% in size
# HCV inhibitor = qHTS Assay for Inhibitors of Hepatitis C Virus (HCV). Huh7.5.1 HCVcc-Cre infection, luciferase reporter, 44 h. Potency, µM (series often up to 41.8 µM), inactives show at the highest dose activity change, negative = inhibition, usual class: inhibitors. 3.4% of 340,000 active. AID 651820, 2012; active = well fitted inhibition curve with a large enough effect; inconclusive = small, poorly fitted or top-dose-only effect, or another doubt; inactive = no such curve, though single readings can be large or run the other way; also: potency is read from the fitted curve at half-maximal effect
#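 1,000 cells/well; 4 h culture; + compound; + HCVcc-Cre (~0.5 moi); 44 h; luciferase substrate, RT 15 min; read 15 sec.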
# Marburg entry inh = qHTS for inhibitors of binding or entry into cells for Marburg Virus | Marburg virus pseudotyped entry inhibition, cell reporter | Potency, µM (doses to about 37.8 µM), for the others: at the highest dose activity change, negative = inhibition, hits mostly inhibitors | 1.8% of 300,000 active; calls by dose curve; tested in HEK293 cells; also: potency is read from the fitted curve at half-maximal effect
# * hit, by the source's call; i = inactive; ? = inconclusive; nt = no result given; ! = not active in a repeat; [ ] = another dose, or the depositor's remark. Most compounds without a hit are left out; they make up all but 7.8% or so of the library. % is scaled to controls: 0 for no effect and ±100 for the full control effect.
SMILES,Lassa entry inh,VACV Venus inh,HCMV antiviral,Vaccinia mCherry,HCV inhibitor,Marburg entry inh
CCC(=O)NC(Nc1sc2c(c1C(=O)OC)CCN(C)C2)(C(F)(F)F)C(F)(F)F,1%,nt,-101*,nt,4%,-18%
COc1ccc(Br)cc1CNC(=O)CCCn1c(=O)c2cccn2c2cccnc21,-4%[46.1 µM],-9%,-17,i,nt,nt
COCCNC(=O)C(c1ccc(C)o1)N(C(=O)c1snc(C(N)=O)c1N)c1ccc(C)cc1 (stereo not given),-23%,-18%,?,-2%,11%,?
Cc1ccn2c(Nc3ccc4c(c3)OCCO4)c(-c3ccccc3O)nc2c1,-7%[46.1 µM],-14%,13,-18%,nt,5%[46.1 µM]
CCN(CC)CCCOC(=O)C(OC(C)C)(c1ccccc1)c1ccccc1,16µM*,nt,-37,nt,7.1µM*,12µM*
CCOc1ccc(CN(C)C(=O)c2ccc(S(=O)(=O)N(C)c3ccccc3OC)cc2)cc1,nt,nt,?,nt,11µM*,nt
CCSc1nc2ccc(OC)cc2cc1C#N,13%,-3%,46,-14%,10µM*,?
O=C(Nc1nc(-c2cc(Cl)sc2Cl)cs1)c1ccc(Br)s1,?,-18%,-11,-16%,?,?
Cc1cccc(OCCCC(=O)N2CCCc3ccccc32)c1C,5%,nt,?,nt,10µM*,-21%
COc1ccc2sc3c(=O)[nH]c4ccccc4c3c2c1,-1%,?,-83*,nt,-21%,2%[46.1 µM]
CSc1nc(N)c2ncn([C@H]3O[C@H](COP(=O)(O)OP(=O)(O)O)[C@@H](O)[C@@H]3O)c2n1,nt,nt,nt,nt,nt,8%
CCOC(=O)[C@H]1CCCN(c2nc3ccccc3nc2[C@@H](C#N)C(=O)O[C@@H](C)COC)C1,nt,nt,nt,nt,nt,-2%
CS(=O)(=O)c1cnc(-c2cccnc2)nc1N,-8%,-3%,-91*,-5%,15%,1%[46.1 µM]
Cc1cc([N+](=O)[O-])c(C)cc1-c1ccc(/C=N/n2cnnc2)o1,16%[46.1 µM],2%,16,i,-11%,12%[46.1 µM]
CC(C)(C)c1ccc2c(c1)C(=O)c1ccccc1C2=O,8.9µM*,-19%,-20,-8%,-2%,?
Cc1cccn2c(=O)c3cc(S(=O)(=O)c4ccc(F)cc4)c(=N)n(Cc4ccco4)c3nc12,?,-6%,-13,-14%,2.8µM*,?
COc1ccccc1CCC(=O)OCC(=O)Nc1ccc(C)c(S(=O)(=O)N2CCCCC2)c1,8%,-5%,-9,-15%,32%,-7%
Cc1ccc(/C=N/Nc2nc3ccccc3s2)o1,3.2µM*,-24%,-15,-27%,-2%,?
COc1cccc(-c2sc3ccc(OC)cc3c2C#CCC(C)O)c1 (stereo not given),nt,?,54,-19%,?,nt
CCCCOc1ccc(C(O)C(CN2CCOCC2)c2ccccc2)cc1 (stereo not given),nt,0%[7.34 µM],?,-1%[7.34 µM],-7%,nt
COc1ccc(C(=O)c2sc(NC(C)C)nc2N)cc1OC,9%,11µM*,?,nt,?,-8%
N#Cc1ccccc1NC(=O)c1ccccc1OCC(=O)Nc1ccc2c(c1)oc1ccccc12,6%,-4%,21,-11%,-17%,?
C/C(=N\NC(=O)c1cc2ccccc2cc1O)c1ccccn1,?,-9%,-99*,?,3.2µM*,?
CC(=O)CCSc1nnc(-c2cccc(S(=O)(=O)N3CCOCC3)c2)o1,-4%,-8%,-4,-9%,2%,-9%
Cc1c(CCOC(=O)c2ccc(Cl)cc2Cl)sc[n+]1CC(=O)c1ccc(Br)cc1,nt,nt,0,nt,14µM*,nt
SMILES,Lassa entry inh,VACV Venus inh,HCMV antiviral,Vaccinia mCherry,HCV inhibitor,Marburg entry inh
CCn1ccc2cc(S(=O)(=O)N3CCCN(C(=O)Nc4ccc(C)cc4)CC3)ccc21,?,-3%,-1,-10%,nt,nt
OCCN(CCO)CC(O)CN1c2ccccc2Sc2ccccc21 (stereo not given),nt,nt,nt,nt,13%,0%
O=C(CN(c1ccc(Cl)cc1)S(=O)(=O)c1ccc(Cl)c([N+](=O)[O-])c1)NCCc1ccccc1,-2%,3%,37,-12%,11µM*,?
Cn1c(=O)c2cc(NC(=O)NCc3ccccc3)ccc2n1C/C=C/c1ccccc1,nt,-26%,73,5%,nt,nt
COc1ccc(/C=C/C(=O)Nc2ccccc2C(=O)O)cc1OC,1.3µM*,nt,-81*,nt,1%[8.37 µM],1.5µM*
Cc1ccccc1NC(=O)CSC1=Nc2ccccc2C2=NC(Cc3ccccc3)C(=O)N12 (stereo not given),-18%[46.1 µM],-12%,11,-14%,nt,nt
Cc1ccccc1Cn1cc(NS(=O)(=O)c2cn(C)nc2C)cn1,nt,nt,-60*,nt,16%,nt
O=C(NC1CCCCCC1)c1cccc(N2CCCC2=O)c1,-25%,-22%,28,-24%,25µM*,?
COc1ccc(C(=O)C=CNNC(=O)c2ccc(Cl)cc2)cc1,5.6µM*,-11%,14,?,11µM*,?
CCOC(=O)c1c(C)[nH]c(C(=O)N/N=C/c2cccc(OC)c2)c1C,?,?,-36,?,22µM*,?
Fc1ccc(C(NCCc2ccc(Cl)cc2)c2nnc(-c3ccccc3)o2)c(Cl)c1 (stereo not given),10%[46.1 µM],-4%,10,-10%,nt,-24%[46.1 µM]
CCC(=O)c1cn(CC(=O)Nc2ccccc2F)c2ccccc12,-1%,-21%,-15,-4%,-27%,-1%
Cc1cc(F)ccc1NC(=O)CCS(=O)(=O)c1cccc2nsnc12,?,5%,4,10%,nt,7%[46.1 µM]
C=CCOC(=O)N[C@@H](c1cccc(OC)c1)[C@@H](C)C=CCC(=O)O,nt,nt,nt,nt,nt,7%[14.2 µM]
c1ccc(Nc2nc3ccccc3[nH]2)nc1,?,-5%,-68*,-16%,-2%,-26%
Cc1cc(C)c(NC(=O)CNC(=O)c2cc(C3CC3)nc3c2cnn3C(C)C)c(C)c1,nt,?,40,-7%,nt,nt
C[C@@]12C(=O)Nc3cc(Cl)ccc3C(=O)N1[C@H]1c3cc(Cl)ccc3OC[C@@H]1[C@@H]2c1ccccc1,nt,-25%,?,-14%,?,nt
CCOC(=O)C1=C(O)/C(=C\c2ccc(CNC(=O)C(=O)Nc3ccccc3)o2)N=C1C,-10%,8%,-74*,-13%,4%,28%
CN1CCN(C(=O)C2CC(=O)N(c3ccc(F)c(Cl)c3)C2)CC1 (stereo not given),nt,-12%,-20,i,9%,nt
Cc1cc(Cl)ccc1OCC(=O)N1CCOc2ccc(CN3C[C@@H](C)O[C@@H](C)C3)cc2C1,nt,-1%,nt,-13%,nt,nt
C/C(=N\NC(=O)COc1ccc(C)cc1[N+](=O)[O-])c1cccs1,8%,-4%,21,-16%,-16%,29%[46.1 µM]
N[C@H](Cc1ccccc1)C(=O)O,nt,-7%,nt,i,nt,nt
COc1ccc(CCN(C)CCc2ccc(OC)c(OC)c2)cc1OC,-22%,-7%,-7,-13%,-21%,5µM*!
